Laboratory results as given in PubChem BioAssay (NCATS).
Records with an inconclusive call do not appear. Calls of active or inactive are those of the source. Calls come from the whole dose curve; as a rule, active = well fitted inhibition curve with a large enough effect; inconclusive = small, poorly fitted or top-dose-only effect; inactive = flat fitted curve, though single readings scatter.

Molecular target: Aldehyde dehydrogenase, mitochondrial (Homo sapiens) (UniProt P05091)
Experiment: qHTS for Inhibitors of the Aldehyde Dehydrogenase Family (ALDH2) Primary screen (AID 2061308);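 note: plate controls were vehicle for no effect and reference inhibitor for full effect; nearly all actives have a fitted effect of over 55% in size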
Conditions: ALDH2 enzyme inhibition qHTS, 1536-well; series mostly up to 56 µM; activity change, negative = inhibition: at the top concentration

Question: With `COc1cccc(CNc2ccc(S(=O)(=O)Nc3cccc(-c4ccccc4)c3)cc2)c1O` as the compound, how does the “activity change, negative = inhibition” value read?
Answer: -13.2% (inactive)

Question: `C[C@]12CC[C@@H](O)C[C@@H]1CC[C@@H]1[C@@H]2CC[C@]2(C)C(=O)[C@@H](Br)C[C@@H]12` was tested. Which “activity change, negative = inhibition” value did it give?
Answer: 2.62% (inactive)

Question: For `Oc1cccc2cc(N3CCNCC3)cnc12`, which “activity change, negative = inhibition” value is on record?
Answer: -0.0406% (inactive)

Question: For `Cn1c(-c2ccccc2)c(P(=S)(c2ccccc2)c2ccccc2)c2ccccc21`, which “activity change, negative = inhibition” value is on record?
Answer: -3.5% (inactive)

Question: Which “activity change, negative = inhibition” value does the source give for `CCN1CCN(C(c2ccc(Cl)cc2)c2ccc(Cl)cc2)CC1` here?
Answer: 8.03% (inactive)

Question: Which “activity change, negative = inhibition” value does the source give for `CC(=O)OC[C@]12C[C@H](OC(=O)CC(C)C)C(C)=C[C@H]1O[C@@H]1[C@H](O)[C@@H](O)[C@@]2(C)[C@]12CO2` here?
Answer: 17.7% [at 28 µM] (inactive)

Question: How did the “activity change, negative = inhibition” value turn out when `Oc1ccc2c3c1O[C@H]1c4[nH]c5c(N=C=S)cccc5c4C[C@@]4(O)[C@@H](C2)N(CC2CC2)CC[C@]314` was run?
Answer: 28.9% (inactive)

Question: Which “activity change, negative = inhibition” value does the source give for `CCCCC1C(=O)NC(=O)N(C2CCCCC2)C1=O` (configuration not stated) here?
Answer: -0.714% (inactive)

Question: With `Cc1cccc2nc(NC3=NC(c4[nH]ncc4Cl)C4=C(CCCC4=O)N3)oc12` (configuration not stated) as the compound, how does the “activity change, negative = inhibition” value read?
Answer: -1.88% (inactive)

Question: Which “activity change, negative = inhibition” value does the source give for `CO[C@@H]1C[C@H](O[C@H]2CC[C@@]3(C)C(CCC4C3CC[C@]3(C)[C@@H](C5=CC(=O)OC5)[C@@H](OC(C)=O)CC43O)C2)O[C@H](C)[C@@H]1O[C@H]1O[C@H](CO[C@@H]2O[C@H](CO)[C@@H](O)[C@H](O)[C@H]2O)[C@@H](O)[C@H](O)[C@H]1O` (some centres not stated) here?
Answer: 0.55% [at 16.9 µM] (inactive)

Question: Which “activity change, negative = inhibition” value does the source give for `COC1CC(OC2CCC3(C=O)C(CCC4C3CCC3(C)C(C5=CC(=O)OC5)CCC43O)C2)OC(C)C1OC1OC(CO)C(O)C(O)C1O` (configuration not stated) here?
Answer: -1.16% [at 16.9 µM] (inactive)

Question: For `COc1ccsc1CNCC[C@@]1(c2ccccn2)CCOC2(CCCC2)C1`, which “activity change, negative = inhibition” value is on record?
Answer: 3.8% (inactive)
